PubChem BioAssay (NCATS)
Inconclusive results are not listed. Activity calls are given as the source filed them. The call rests on the fitted dose curve; in most records, active means well fitted cell-killing curve with a large enough effect; inconclusive means small, poorly fitted or top-dose-only effect, or effect the other way; inactive means flat fitted curve, though single readings scatter.

Columns and labels:
Test in all cases: Primary qHTS to identify gynecologic anti-cancer compounds using libraries of approved drugs and bioactive compounds (AID 1345084); further: nearly all actives have a fitted effect of over 55% in size
[1] = tested on: C33A; conditions: Gynecologic cancer cell panel viability, ATPlite luminescence, 48 h; series mostly up to 57.5 µM
How it was run: (§1)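 Cytotoxicity screen measuring ATP content by luciferase luminescence. Each compound is applied at five concentrations for 48 h at 37 C with 5% CO2.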

[2] = tested on: CAOV3; conditions: Gynecologic cancer cell panel viability, ATPlite luminescence, 48 h; series mostly up to 57.5 µM
How it was run: as §1

[3] = tested on: CASKI; conditions: Gynecologic cancer cell panel viability, ATPlite luminescence, 48 h; series mostly up to 57.5 µM
How it was run: as §1

[4] = tested on: Es-2; conditions: Gynecologic cancer cell panel viability, ATPlite luminescence, 48 h; series mostly up to 57.5 µM
How it was run: as §1

[5] = tested on: HeLa; conditions: Gynecologic cancer cell panel viability, ATPlite luminescence, 48 h; series mostly up to 57.5 µM
How it was run: as §1

[6] = tested on: Hek293T; conditions: Gynecologic cancer cell panel viability, ATPlite luminescence, 48 h, control line for the selectivity index; series mostly up to 57.5 µM
How it was run: as §1

[7] = tested on: JEG-3; conditions: Gynecologic cancer cell panel viability, ATPlite luminescence, 48 h; series mostly up to 57.5 µM
How it was run: as §1

[8] = tested on: OV90; conditions: Gynecologic cancer cell panel viability, ATPlite luminescence, 48 h; series mostly up to 57.5 µM
How it was run: as §1

[9] = tested on: PA-1; conditions: Gynecologic cancer cell panel viability, ATPlite luminescence, 48 h; series mostly up to 57.5 µM
How it was run: as §1

[10] = tested on: SKOV3; conditions: Gynecologic cancer cell panel viability, ATPlite luminescence, 48 h; series mostly up to 57.5 µM
How it was run: as §1

[11] = tested on: Tov-21-G; conditions: Gynecologic cancer cell panel viability, ATPlite luminescence, 48 h; series mostly up to 57.5 µM
How it was run: as §1

[12] = tested on: Tov112D; conditions: Gynecologic cancer cell panel viability, ATPlite luminescence, 48 h; series mostly up to 57.5 µM
How it was run: as §1
On the % scale 0 is the no-effect control and ±100 the full control effect.

CC1(C)CC2=C3C=CC4C5(C)CCC(O)C(C)(C)C5CCC4(C)C3(C)CCC2(C)C(O)C1 (stereo unspecified)
inactive: Potency [1] | Potency [2] | Potency [3] | Potency [4] | Potency [5] | Potency [6] | Potency [7] | Potency [8] | Potency [9] | Potency [10] | Potency [11] | Potency [12]

COC1CC(O[C@H]2CC[C@@]3(C)C(=CC[C@]4(O)C3[C@H](OC(C)=O)[C@@H](OC(=O)c3ccccc3)[C@]3(C)[C@@H](C(C)=O)CC[C@@]34O)C2)OC(C)C1OC1CC(OC)C(OC2CC(OC)C(OC3OC(C)C(OC4OC(CO)C(O)C(O)C4O)C(OC)C3O)C(C)O2)C(C)O1 (stereo partly specified)
inactive: activity change, negative = cytotoxicity [1] -6.27% [at 6.55 µM] | activity change, negative = cytotoxicity [2] -1.71% [at 6.55 µM] | activity change, negative = cytotoxicity [3] -17.5% [at 6.55 µM] | activity change, negative = cytotoxicity [4] 3.59% [at 6.55 µM] | activity change, negative = cytotoxicity [5] -1.12% [at 6.55 µM] | activity change, negative = cytotoxicity [6] -1.35% [at 6.55 µM] | activity change, negative = cytotoxicity [7] -8.02% [at 6.55 µM] | activity change, negative = cytotoxicity [8] 7.55% [at 6.55 µM] | activity change, negative = cytotoxicity [9] -5.59% [at 6.55 µM] | activity change, negative = cytotoxicity [10] 11% [at 6.55 µM] | activity change, negative = cytotoxicity [11] -0.609% [at 6.55 µM] | activity change, negative = cytotoxicity [12] 2.04% [at 6.55 µM]

C[C@@H]1O[C@@H](O[C@H]2[C@@H](OC(=O)[C@]34CCC(C)(C)CC3C3=CCC5[C@@]6(C)C[C@H](O)[C@H](O[C@@H]7O[C@H](C(=O)O)[C@@H](O)[C@H](O)[C@H]7O)[C@@](C)(C(=O)O)C6CC[C@@]5(C)[C@]3(C)CC4)OC[C@H](O)[C@@H]2O)[C@H](O)[C@H](O)[C@H]1O[C@@H]1OC[C@@H](O)[C@H](O)[C@H]1O (stereo partly specified)
inactive: activity change, negative = cytotoxicity [1] 1.85% [at 11.6 µM] | activity change, negative = cytotoxicity [2] 24.8% [at 11.6 µM] | activity change, negative = cytotoxicity [3] 0.336% [at 11.6 µM] | activity change, negative = cytotoxicity [4] -0.221% [at 11.6 µM] | activity change, negative = cytotoxicity [5] -0.61% [at 11.6 µM] | activity change, negative = cytotoxicity [6] -0.464% [at 11.6 µM] | activity change, negative = cytotoxicity [7] 3.02% [at 11.6 µM] | activity change, negative = cytotoxicity [8] 7.22% [at 11.6 µM] | activity change, negative = cytotoxicity [9] -35% [at 11.6 µM] | activity change, negative = cytotoxicity [10] 13.5% [at 11.6 µM] | activity change, negative = cytotoxicity [11] -4.55% [at 11.6 µM] | activity change, negative = cytotoxicity [12] -6.05% [at 11.6 µM]

CC1(C)C2CC=C(COC3OC(COC4OCC(O)(CO)C4O)C(O)C(O)C3O)C1C2 (stereo unspecified)
inactive: Potency [1] | Potency [2] | Potency [3] | Potency [4] | Potency [5] | Potency [6] | Potency [7] | Potency [8] | Potency [9] | Potency [10] | Potency [11] | Potency [12]

CN=C(N)NCCCCC/C=C(/C)CC(C)C1OC(=O)C(C)C(O)/C=C/C(C)C(O)CC(O)C(C)C(O)CCC(C)C(O)CC2(O)OC(CC(OC(=O)CC(=O)O)CC(O)CC(O)C(C)C(O)/C(C)=C/CCC1C)CC(O)C2O (stereo unspecified)
inactive: activity change, negative = cytotoxicity [1] 11.4% [at 11.6 µM] | activity change, negative = cytotoxicity [2] 12.9% [at 11.6 µM] | activity change, negative = cytotoxicity [3] 9.88% [at 11.6 µM] | activity change, negative = cytotoxicity [4] 0.226% [at 11.6 µM] | activity change, negative = cytotoxicity [5] 3.51% [at 11.6 µM] | activity change, negative = cytotoxicity [6] 10.1% [at 11.6 µM] | activity change, negative = cytotoxicity [7] 16% [at 11.6 µM] | activity change, negative = cytotoxicity [8] 7.81% [at 11.6 µM] | activity change, negative = cytotoxicity [9] 16.3% [at 11.6 µM] | activity change, negative = cytotoxicity [10] 0% [at 11.6 µM] | activity change, negative = cytotoxicity [11] 3.06% [at 11.6 µM] | activity change, negative = cytotoxicity [12] -6.61% [at 11.6 µM]

COc1cc(/C=C/C(=O)O[C@H]2[C@H](O)[C@@H](CO)O[C@@]2(CO)O[C@H]2O[C@H](CO)[C@@H](O)[C@H](O)[C@H]2O)ccc1O
inactive: Potency [1] | Potency [2] | Potency [3] | Potency [4] | Potency [5] | Potency [6] | Potency [7] | Potency [8] | Potency [9] | Potency [10] | Potency [11] | Potency [12]

CC(C)c1ccc2c(c1)C(=O)CC1[C@@](C)(C(=O)O)CCC[C@]21C (stereo partly specified)
inactive: Potency [1] | Potency [2] | Potency [3] | Potency [4] | Potency [5] | Potency [6] | Potency [7] | Potency [8] | Potency [9] | Potency [10] | Potency [11] | Potency [12]

CC1=CC(=O)CC(C)(C)C1/C=C/C(C)O[C@@H]1O[C@H](CO)[C@@H](O)[C@H](O)[C@H]1O[C@@H]1OC[C@](O)(CO)[C@H]1O (stereo partly specified)
inactive: Potency [1] | Potency [2] | Potency [3] | Potency [4] | Potency [5] | Potency [6] | Potency [7] | Potency [8] | Potency [9] | Potency [10] | Potency [11] | Potency [12]
